# Assay outcomes: PubChem BioAssay, National Center for Advancing Translational Sciences (NCATS)
# Most compounds without a hit are left out; they make up all but 6.5% or so of the library.
# Vaccinia mCherry: qHTS for Stage-Specific Inhibitors of Vaccinia Orthopoxvirus: mCherry Reporter Primary qHTS. Vaccinia virus mCherry reporter infection, fluorescence. Potency, µM (highest dose often 36.5 µM), for inactives: at the top dose activity change, negative = inhibition, usual class: inhibitors. 0.63% of 310,000 active; calls by dose curve; tested in A549 cells; also: potency is read from the fitted curve at half-maximal effect; nearly all actives have a fitted effect of over 35% in size
# FMDV antiviral: High Throughput Screening for Foot and Mouth Disease Virus Antivirals; FMDV antiviral cell-based qHTS; Potency, µM (top dose mostly 57.9 µM), inactives show at the top dose activity change, negative = inhibition, most hits filed as inhibitors; 1.2% of 410,000 active; calls by dose curve; tested in HEK293T cells; also: read-out not given here; potency is read from the fitted curve at half-maximal effect; nearly all actives have a fitted effect of over 45% in size
# HCMV antiviral: qHTS Assay for inhibitors of the human cytomegalovirus (HCMV). HFF cells, HCMV-luciferase reporter, 72 h; hits give low values. activity change, negative = inhibition, % at 57.5 µM. 4.5% of 410,000 active; in the data active = activity change below about -60%; inconclusive = no clear call, values can overlap the other calls; inactive = above about -39%
#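 Steps: HFFs plated, 16 h 37C; compounds added; HCMV-luciferase added to MOI 1 PFU/cell; 72 h 37C; OneGlo reagent, 5 min room temperature; luminescence read, normalized to controls.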
# MARV entry inh: qHTS for inhibitors of binding or entry into cells for Marburg Virus; Marburg virus pseudotyped entry inhibition, cell reporter; Potency, µM (highest dose often 37.8 µM), for the others: at the highest dose activity change, negative = inhibition, usual class: inhibitors; 1.8% of 300,000 active; AID 540276, 2011; calls by dose curve; tested in HEK293 cells; also: potency is read from the fitted curve at half-maximal effect
# Vaccinia Venus: qHTS for Stage-Specific Inhibitors of Vaccinia Orthopoxvirus: Venus Reporter Primary qHTS. Potency, µM (top dose mostly 36.5 µM), inactives show at the highest dose activity change, negative = inhibition, actives largely listed as inhibitors. Vaccinia virus Venus reporter expression, fluorescence. 0.46% of 330,000 active; calls by dose curve; tested in A549 cells; also: potency is read from the fitted curve at half-maximal effect; nearly all actives have a fitted effect of over 30% in size
# LASV entry inh: qHTS for Inhibitors of binding or entry into cells for Lassa Virus; 1.2% of 300,000 active; Lassa virus pseudotype entry inhibition, cell reporter; AID 540256, 2011; Potency, µM (highest dose often 37.9 µM), inactives show at the highest dose activity change, negative = inhibition, hits mostly inhibitors; calls by dose curve; tested in HEK293 cells; also: potency is read from the fitted curve at half-maximal effect; nearly all actives have a fitted effect of over 50% in size
# * hit, by the source's call; i = inactive; u = inconclusive; x = no result given; ! = not confirmed by another sample; [ ] = dose if it differs, or a comment. % is scaled to controls: 0 for no effect and ±100 for the full control effect.
SMILES,Vaccinia mCherry,FMDV antiviral,HCMV antiviral,MARV entry inh,Vaccinia Venus,LASV entry inh
Cc1csc(CN(C)C(=O)CC2C(=O)NCCN2Cc2ccc(F)cc2Cl)n1 (configuration not stated),x,-9%,-32,x,x,x
CC(=O)N(Cc1cccnc1)c1nc2c(C)cc(C)cc2s1,-11%,4%,u,x,-3%,1%[46.1 µM]
O=C(NCc1ccccc1Cl)c1nnc(CS(=O)(=O)c2ccccc2)o1,i,-15%,-99*,x,-12%,x
COc1ccc(CCNc2ccc(C(CC(N)=O)NC(=O)c3ccc(Br)cc3)cc2[N+](=O)[O-])cc1 (configuration not stated),-19%,-25%,-72*,x,13µM*,x
COc1ccc(/C=C/C(=O)c2ccc3c4c(cccc24)CC3)cc1OC,u,18µM*,u,u,u,u
Cc1ccc(Cn2c(C(=O)O)c(CNCCc3ccco3)c3ccc(C)cc32)cc1,14%,7%,49,x,-2%,-6%[46.1 µM]
CCN(Cc1ccccc1)C(=O)Nc1ccc2c(c1)N(C)C(=O)c1ccccc1S2,-5%,0%,-5,u,-7%,u
NC(N)=NC(=O)c1nc(Cl)c(N)nc1N,u,-12%,3,-16%,-24%,5%
Cc1ccc(S(=O)(=O)N(Cc2ccccc2)c2ccccc2C(=O)Nc2ccccc2C(=O)NCc2ccco2)cc1,x,13%,u,16µM*,x,-3%
O=[N+]([O-])c1ccc(N(CCO)CCO)c2c1no[n+]2[O-],u,u,-99*,x,84%,x
Cc1ccc(C)c(N2CCN(C(=O)C3CCN(c4nnc(N5CCCC5=O)s4)CC3)CC2)c1,x,25µM*,-30,u,-19%,u
O=C(Nc1cccc(C(F)(F)F)c1)c1ccc(F)c(S(=O)(=O)N2CCc3ccccc3C2)c1,i,u,31,x,-18%,1%[46.1 µM]
O=C(NC1CCCc2ccccc21)C1CCN(c2c3c(nc4ncnn24)CCC3)CC1 (configuration not stated),x,-28%,-16,u,x,-14%
COc1ccc(C(=O)Nc2sc3c(c2C(=O)O)CC(C)(C)OC3)cc1,-12%,-17%,0,4.5µM*,-25%,u
O=C1C2C(c3ccccc3)CC=CC2[C@H](c2ccc(C(F)(F)F)cc2)N1Cc1ccccc1 (some centres not stated),-20%,0%,-85*,x,u,x
CCCCN(C)CCCNC(=O)c1cc(-c2ccc(Br)s2)nc2ccccc12,-15%[7.34 µM],-9%,-68*,13%[46.1 µM],-12%[7.34 µM],u
CCCCCCCCCCCCCCCCCCN(CCCCCCCCCCCCCCCCCC)c1ccc(/C=C/c2ccc(C=O)cc2)cc1,i,x,x,x,-15%,x
N[C@](CC1c2ccccc2Oc2ccccc21)(C(=O)O)[C@@H]1C[C@@H]1C(=O)O,x,6%,x,x,x,x
CN(C(=O)CSc1nc2c(c(=O)[nH]1)CCCC2)c1ccccc1,-9%,-22%,11,0%[46.1 µM],-2%,11%[46.1 µM]
Cc1cc(=O)[nH]c(N=N/C(=N/Nc2ccc(O)cc2)c2ccccc2)n1,-19%[1.46 µM],-23%,68,u,-12%,20µM*
COc1ccc(CN2CCCC(CO)(Cc3ccc(F)cc3F)C2)cc1 (configuration not stated),u,-4%,-4,10µM*,-14%,-42%[46.1 µM]
COC(=O)C(Cc1cc(Br)c(OC)c(Br)c1O)=NO,x,x,x,-16%[14.2 µM],x,x
CN(C)c1ccc(N2C(=O)CSC2=S)cc1,241%,-23%,u,21%,321%,-2%
CCN(CC(=O)Nc1c(F)cccc1F)C(=O)c1cc(S(=O)(=O)N(CC)CC)ccc1N1CCCCC1,-11%,31%,-36,-11%[46.1 µM],-13%,u
CC(=O)c1ccc([C@@H]2C=C[C@H](O)[C@@H](CO)O2)cc1,x,x,x,23%[14.2 µM],x,x
SMILES,Vaccinia mCherry,FMDV antiviral,HCMV antiviral,MARV entry inh,Vaccinia Venus,LASV entry inh
Cc1c(C(=O)N2CCC2)oc2c(F)cccc12,i,-16%,-19,2%,-4%,7%
CN(C)S(=O)(=O)c1cccc(NC(=O)CSc2nc3ccccc3[nH]2)c1,-11%,0%,-61*,u,-15%,u
O=C(CN1C(=O)COc2ccc(S(=O)(=O)NC3CCCC3)cc21)NCc1ccccc1Cl,-1%,2%,3,x,-4%,-3%[46.1 µM]
CCOC(=O)c1c(-c2ccccc2)oc2ccc(O)c(CN(C)C)c12,x,0%,-7,u,x,-29%
O=C(NCCN1CCN(c2cccc(Cl)c2)CC1)c1ccc(CSc2nc3ccncc3[nH]2)cc1,-11%,-22%,-79*,u,-15%,u
CCCN1C(=O)c2ccccc2NC1c1ccc(OC)c(COc2ccc([N+](=O)[O-])cc2)c1 (configuration not stated),17%,x,x,x,-11%,x
O=[N+]([O-])c1ccccc1S(=O)(=O)NCc1ccccn1,-23%,x,x,x,-14%,x
COc1cc(SC)ccc1C(=O)Nc1ccc(Cl)cn1,-12%,10µM*,-75*,1.1µM*,0%,u
Cc1ccc(N=Nc2ccc(N)cc2C)c(S(N)(=O)=O)c1,-30%,49%,70,1%[46.1 µM],-14%,22%
CCOC(=O)CC1C(=O)NCCN1S(=O)(=O)c1cc(Cl)c(Cl)cc1Cl (configuration not stated),u,-7%,-14,1.6µM*,-23%,-12%
COCC(C)NC(=O)CSc1nnc(-c2cccc(S(=O)(=O)N3CCCCC3)c2)o1 (configuration not stated),i,2%,4,u,-5%,-6%
CCNc1ccc(Br)cc(C(=O)/C=C/c2ccc(Cl)cc2Cl)c1=O,x,u,-103*,u,x,u
COc1ccc(S(=O)(=O)N2CCN(C(=O)c3ccc([N+](=O)[O-])o3)CC2)cc1,-18%,-10%,25,-7%[46.1 µM],u,2%
CC(C)c1ccc(NC(=O)CSc2nc3ccccc3nc2Cc2ccccc2)cc1,-4%,16%,-12,x,-16%,29%[46.1 µM]
CCC12C(=O)C(CC)(C(c3ccccc3)=C1c1ccccc1)[C@@H]1C(=O)N(c3ccccc3)C(=O)C12 (some centres not stated),-12%,-25%,-61*,u,-11%,-2%
CCCCN(CCCC)c1ccc(/C=C2\C=Cc3ccccc32)cc1,26%,x,x,x,10%,x
O=S(=O)(c1ccc(NC(=S)Nc2ccccc2)cc1)N1CCOCC1,-13%,29%,-27,4%,-13%,18%
O=C(NCc1cccc(F)c1)c1ccccc1NC(=O)c1nsc2ccccc12,i,0%,0,x,-16%,-29%[46.1 µM]
CN1CCN(c2ccc3sc(-n4ccc5ccccc54)nc3c2)CC1,-14%,u,-104*,x,-16%,x
Cc1nn(-c2cccc(C(F)(F)F)c2)c(Cl)c1/C=N/Nc1cccc(C(=O)O)c1,i,-18%,152,u,-14%,u
COc1cccc(C(C)(O)c2nc(-c3ccc(Cl)cc3)cs2)c1 (configuration not stated),i,-11%,11,x,-15%,x
COCc1c(C(=O)N2CCC(N3CCCCC3)CC2)cnn1-c1ncc(C)c(-c2cccs2)n1,-11%,-14%,x,x,1%,x
CCN(CC)S(=O)(=O)c1ccc(N2CCOCC2)c(NC(=O)c2cc3ccccc3o2)c1,i,0%,-73*,x,-25%,x
